Screens (PubChem BioAssay)
Only some compounds are listed: those with a hit (about 7.4% of all), similar ones and a draw of the others.
p53 reactivator: qHTS assay for re-activators of p53 using a Luc reporter | AID 504706, 2011 | H1299 p53-A138V BP100-luciferase reporter, luminescence, 24 h | Potency, µM (titrated, usually from 92.2 µM), actives largely listed as activators | actives 0.063% (n = 320,000); also: nearly all actives have a fitted effect of over 45% in size
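p53-null H1299 cells stably carrying temperature-sensitive p53-A138V and a BP100-luciferase reporter were pinned with compounds (4-point, 1:5 series) and held 24 hrs at 37 deg C. Luminescence was read 10 min after detection reagent.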
FLuc counter: qHTS profiling assay for firefly luciferase inhibitor/activator using purifed enzyme and Km concentrations of substrates (counterscreen for miR-21 project); purified FLuc, Km substrates, luminescence inhibition; Potency, µM (titrated, usually from 57.5 µM), hits mostly inhibitors; actives 6.9% (n = 360,000); AID 588342, 2011; also: nearly all actives have a fitted effect of over 55% in size
Target sequence (P08659 whole entry, looked up): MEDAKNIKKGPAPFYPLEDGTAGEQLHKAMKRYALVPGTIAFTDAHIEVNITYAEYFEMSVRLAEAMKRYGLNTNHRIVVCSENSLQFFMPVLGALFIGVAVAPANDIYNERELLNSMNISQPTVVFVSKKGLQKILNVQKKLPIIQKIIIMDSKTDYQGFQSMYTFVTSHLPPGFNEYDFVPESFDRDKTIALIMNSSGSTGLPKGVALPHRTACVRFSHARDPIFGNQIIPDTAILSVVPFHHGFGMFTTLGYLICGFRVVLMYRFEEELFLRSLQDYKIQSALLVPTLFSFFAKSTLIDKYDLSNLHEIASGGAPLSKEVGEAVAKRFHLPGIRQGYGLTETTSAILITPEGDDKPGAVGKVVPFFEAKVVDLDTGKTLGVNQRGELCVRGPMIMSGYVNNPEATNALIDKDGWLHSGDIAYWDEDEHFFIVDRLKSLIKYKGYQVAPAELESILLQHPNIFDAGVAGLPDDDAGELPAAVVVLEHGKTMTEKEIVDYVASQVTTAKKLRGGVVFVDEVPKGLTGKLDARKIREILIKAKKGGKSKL
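Biochemical qHTS of compounds, final roughly 60 µM downward over six points, against 10 nM purified firefly luciferase using Km concentrations of substrates (10 uM D-luciferin, 10 uM ATP) in Tris acetate pH 7.5 buffer; luminescence output.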
SMN2 splice enh: qHTS Assay for Enhancers of SMN2 Splice Variant Expression; HEK293 SMN2-luciferase splicing reporter, luminescence, 30-36 h; Potency, µM (series often up to 46.1 µM), actives largely listed as activators; actives 2.8% (n = 210,000); also: nearly all actives have a fitted effect of over 55% in size
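HEK293 cells carry an SMN2 […]–luciferase reporter in which exon 7 inclusion puts luciferase in frame. Cells were plated 10-12 h before compound addition, then incubated 30-36 h at 37C. ONE-Glo luminescence was read; sodium butyrate at 4.5 mM final served as control.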
ELG1 genotoxic: qHTS screen for small molecules that induce genotoxicity in human embryonic kidney (HEK293T) cells expressing luciferase-tagged ELG1; HEK293T ELG1-luciferase reporter, luminescence, 16 h; Potency, µM (top dose mostly 46 µM), actives largely listed as activators; actives 1.3% (n = 330,000); also: nearly all actives have a fitted effect of over 60% in size
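Screening used a luciferase reporter fused to human ELG1 in HEK293T cells. Luminescence was read on a CCD plate imager after 16 hr exposure and 30 min ONE-Glo incubation.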
Rab9 promoter act: qHTS Assay for Rab9 Promoter Activators; Huh7 Rab9 promoter-luciferase reporter, luminescence, 24 h; Potency, µM (series often up to 9.22 µM), most hits filed as activators; actives 2.8% (n = 320,000); AID 485297, 2010; also: nearly all actives have a fitted effect of over 60% in size
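Huh7 cells stably carrying Rab9 promoter–luciferase reporter, plated 1500 cells/well, compound added after 2 h and incubated 24 h at 37 °C; luciferase luminescence then read after 10 min with detection reagent.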
NPC1 promoter act: qHTS Assay for NPC1 Promoter Activators; Potency, µM (top dose mostly 9.22 µM), usual class: activators; AID 485313, 2010; actives 2.4% (n = 320,000); Huh7 NPC1 promoter luciferase reporter, 24 h; also: nearly all actives have a fitted effect of over 60% in size
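Stable NPC1-promoter luciferase Huh7 line; cpd (DMSO) 24 h, 37 °C, 5% CO2; Amplite luciferase reagent 10 min RT; luminescence readout. qHTS format.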
Each line names hits and unclear results; the compound was inactive in the other large screens. Calls follow the shape of the dose curve; as a rule, active = well fitted curve in the direction sought with a large enough effect; inconclusive = small, poorly fitted or top-dose-only effect, or another doubt; inactive = no such curve, though single readings can be large; an effect the other way counts as inactive or inconclusive.

O=C(CN1C(=O)CC(c2ccco2)Sc2ccccc21)Nc1ccc(OC(F)(F)F)cc1 (stereo not given)	none (no result: p53 reactivator, ELG1 genotoxic, Rab9 promoter act, NPC1 promoter act)
Cc1ccc(Cl)cc1N1CCN(Cc2nnc(-c3ccc4c(c3)OCO4)o2)CC1	none (no result: p53 reactivator, ELG1 genotoxic, Rab9 promoter act, NPC1 promoter act)
Cc1nn(-c2ccccc2)c2sc(C(=O)OC3CCOC3=O)cc12 (stereo not given)	FLuc counter 15µM
Cc1ccccc1OCCNc1ccc(C(F)(F)F)cc1[N+](=O)[O-]	p53 reactivator inconclusive, FLuc counter inconclusive
O=C(Nc1nc2ccc(F)cc2s1)C1=NN(c2ccccc2)C(=O)CC1	p53 reactivator inconclusive, FLuc counter inconclusive (no result: SMN2 splice enh)
Cc1cccc(-c2noc(CNC(=O)c3ccoc3C)n2)c1	none (no result: SMN2 splice enh)
CN1CCN(Cc2nc(N)nc(Nc3ccc4c(c3)OCCO4)n2)CC1	FLuc counter inconclusive, ELG1 genotoxic inconclusive, Rab9 promoter act 3.98µM, NPC1 promoter act 3.55µM
Cc1cc(N2CCC(C)CC2)n2nc(C)c(-c3ccccc3)c2n1	none
CC(C)(C)c1ccc(C(=O)CSc2n[nH]c(=O)[nH]c2=O)cc1	FLuc counter 12µM
O=C(/C=C/c1ccc2c(c1)OCO2)NCCSCc1ccc(Cl)cc1Cl	FLuc counter inconclusive
O=Cc1ccc(OCC(=O)N2CCOCC2)cc1	none (no result: SMN2 splice enh)
COc1cccc(/C=C2\SC(N3CCCC(C)C3)=NC2=O)c1OC (stereo not given)	p53 reactivator inconclusive, FLuc counter 5.4µM, ELG1 genotoxic inconclusive, Rab9 promoter act inconclusive, NPC1 promoter act inconclusive (no result: SMN2 splice enh)
Cc1cccc(Nc2nc(-c3ccc(O)c(O)c3)cs2)n1	FLuc counter 21µM, ELG1 genotoxic inconclusive (no result: SMN2 splice enh)
CCCCN(C)CCNC(=O)Cn1ncc2c3ccccc3n(CCC)c2c1=O	none (no result: p53 reactivator, SMN2 splice enh, ELG1 genotoxic, Rab9 promoter act, NPC1 promoter act)
COc1ccc(-n2cc(-c3ccc(Cl)cc3)[nH]c2=S)cc1	Rab9 promoter act 1.3µM (no result: SMN2 splice enh)
COc1cc(-c2ccno2)ccc1S(=O)(=O)N1CCN(c2cc(C)ccc2C)CC1	none (no result: p53 reactivator, SMN2 splice enh, ELG1 genotoxic, Rab9 promoter act, NPC1 promoter act)
O=C(CN1C(=O)S/C(=C\c2ccccc2)C1=O)NNC(=O)c1ccccc1O	none
O=C(Nc1cccc([N+](=O)[O-])c1)Nc1ccc2c(c1)CCC2	FLuc counter inconclusive, Rab9 promoter act inconclusive, NPC1 promoter act inconclusive (no result: SMN2 splice enh)
CS(=O)(=O)N1CCC2(CCN(C(c3ccccc3)c3ccccc3)CC2)CC1	none (no result: p53 reactivator, FLuc counter, ELG1 genotoxic, Rab9 promoter act, NPC1 promoter act)
Cc1occc1C(=O)NNC(=S)Nc1ccccc1	p53 reactivator inconclusive, FLuc counter inconclusive, SMN2 splice enh inconclusive, ELG1 genotoxic inconclusive, Rab9 promoter act 2.5µM, NPC1 promoter act inconclusive
Cc1nc2cc(-c3cccc(F)c3)nn2c(N2CCN(C(=O)c3ccco3)CC2)c1C	p53 reactivator inconclusive, FLuc counter 17µM, ELG1 genotoxic inconclusive
C=CCOC[C@@H]1CN2[C@H](c3ccc(Br)cc3)[C@@H](C)CC[C@H]2C(=O)O1	none (no result: p53 reactivator, FLuc counter, ELG1 genotoxic, Rab9 promoter act, NPC1 promoter act)
COc1ccc(-c2cnnn2-c2ccc([N+](=O)[O-])cc2)cc1	none (no result: SMN2 splice enh)
CCc1ccc(Nc2nnc(SCC(=O)Nc3sccc3C(N)=O)s2)cc1	FLuc counter 2.1µM, SMN2 splice enh inconclusive
Cc1ccc(NC(=O)C2CCCN(S(=O)(=O)c3ccc4c(c3)CCCC(=O)N4)C2)cc1Cl (stereo not given)	none (no result: p53 reactivator, SMN2 splice enh, ELG1 genotoxic, Rab9 promoter act, NPC1 promoter act)
O=C(Nc1ccc2c(c1)CCC2)C1COc2ccccc2O1 (stereo not given)	p53 reactivator inconclusive, FLuc counter 19µM, SMN2 splice enh 16µM, ELG1 genotoxic 21µM, Rab9 promoter act 2.5µM, NPC1 promoter act 4µM
COc1ccc(NC(=O)CSc2nc3c(c(=O)[nH]2)CCC3)cc1	none (no result: p53 reactivator, SMN2 splice enh, ELG1 genotoxic, Rab9 promoter act, NPC1 promoter act)
c1ccc(CN=C2NN=C(c3ccccc3)CS2)cc1	p53 reactivator inconclusive, FLuc counter 19µM, SMN2 splice enh inconclusive, Rab9 promoter act 4.47µM, NPC1 promoter act inconclusive
Cc1ccc(C(=O)OCC(=O)N2CCCCCC2)c(O)c1	p53 reactivator inconclusive, FLuc counter 12µM, Rab9 promoter act 2.8µM, NPC1 promoter act inconclusive (no result: SMN2 splice enh)
Cc1ccccc1OCc1nc(-c2ccc(NC(=O)c3ccc4c(c3)OCO4)cc2)no1	FLuc counter inconclusive
C/C=C1/C(=O)C[C@H]2[C@@H]3CCC4=CC(=O)CC[C@]4(C)[C@H]3CC[C@]12C	none (no result: p53 reactivator, FLuc counter, ELG1 genotoxic, Rab9 promoter act, NPC1 promoter act)
CCOC(=O)C1CCN(C(=O)c2ccc3c(c2)NC(=O)/C(=C\c2ccc(C)cc2)S3)CC1	FLuc counter 24µM (no result: SMN2 splice enh)
COc1ccc2sc3ccccc3c(=O)c2c1OC	FLuc counter 15.1µM, ELG1 genotoxic inconclusive, Rab9 promoter act inconclusive, NPC1 promoter act inconclusive
Cc1ccc(OCC(=O)Nc2ccc(S(=O)(=O)Nc3ncccn3)cc2)c(C(C)(C)C)c1	FLuc counter inconclusive (no result: p53 reactivator, ELG1 genotoxic, Rab9 promoter act, NPC1 promoter act)
CC(C)c1nc2n(n1)C1(CCCCC1)[C@@H]1CCCC[C@@H]1N2	none (no result: p53 reactivator, SMN2 splice enh, ELG1 genotoxic, Rab9 promoter act, NPC1 promoter act)
CCC(C(=O)Nc1cc(-c2nc3cccnc3s2)ccc1C)c1ccccc1 (stereo not given)	FLuc counter 11µM (no result: p53 reactivator, SMN2 splice enh, ELG1 genotoxic, Rab9 promoter act, NPC1 promoter act)
CC(=O)Nc1ccc(C(=O)COC(=O)CCc2ccccc2)c(F)c1	none (no result: SMN2 splice enh)
COc1ccc(-c2csc(Nc3ncccn3)n2)cc1C	ELG1 genotoxic inconclusive, Rab9 promoter act 0.178µM, NPC1 promoter act 0.708µM (no result: SMN2 splice enh)
